# Inconclusive results are not listed. Active and inactive are the calls of the source. How the source made its calls: active means hit-call score of the fitted dose curve at least 0.9, where 1 is the maximum; inconclusive means response in the unintended direction; inactive means score below 0.9.
# Assays:
# [1] = target: human Protein Tyrosine Phosphatase Non-receptor Type 1 (PTPN1), PTPN1 (gene 5770) (UniProt P18031); assay: NVS_ENZ_hPTPN1: NovaScreen (NVS) Enzymatic Assay for human Protein Tyrosine Phosphatase Non-receptor Type 1 (PTPN1) (AID 2283201)
# How it was run: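 Cell-free fluorogenic-substrate activity assay on recombinant enzyme, read 1.33 h after dosing by fluorescence and electrophoretic mobility shift; loss of signal vs DMSO baseline. Primary screen in duplicate at 25 uM, hits then run in concentration-response up to 50 uM.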
# [2] = target: human Protein Phosphatase, Mg2+/Mn2+ Dependent 1A (PPM1A), PPM1A (gene 5494) (UniProt P35813); assay: NVS_ENZ_hPPM1A: NovaScreen (NVS) Enzymatic Assay for human Protein Phosphatase, Mg2+/Mn2+ Dependent 1A (PPM1A) (AID 2283198)
# Method: (§1) NVS_ENZ_hPPM1A is a biochemical, single-readout assay that uses extracted gene-proteins in a cell-free assay. Measurements were taken 1 hour after chemical dosing in a 384-well plate.NVS_ENZ_hPPM1A is one of one assay component(s) measured or calculated from the NVS_ENZ_hPPM1A assay. It is designed to make measurements of enzyme activity, a form of enzyme reporter, as detected with fluorescence intensity signals by Fluorescence and electrophoretic mobility shift technology.Data from the assay component NVS_ENZ_hPPM1A was analyzed into 1 assay endpoint. This assay endpoint, NVS_ENZ_hPPM1A, was analyzed in the positive analysis fitting direction relative to DMSO as the negative control and baseline of activity. Using a type of enzyme reporter, loss-of-signal activity can be used to understand changes in the enzymatic activity as they relate to the gene PPM1A. Furthermore, this assay endpoint can be referred to as a primary readout, because this assay has produced multiple assay endpoints where this one serves a enzymatic activity function. To generalize the intended target to other relatable targets, this assay endpoint is annotated to the phosphatase intended target family, where the subfamily is serine/threonine phosphatase.
# Binding assays used specific radioligands (tritiated, iodinated) with non-radioactive competitive displacement ligands in agonist or antagonist protocols (as indicated) and various reference compounds and inhibitors to titrate specific binding to receptors and transporters. Most enzyme assays (CYPs, kinases, phosphatases, proteases, HDACs) used recombinant protein and specific substrates (fluorescence mostly, some colorimetric and radioactive) and inhibitors, followed by a biochemical separation of substrate and product. All assays for the biochemical HTS were initially run in duplicate at a single concentration (10 uM for CYP450 assays and 25 uM for all others). Assay-chemical combinations meeting a pre-defined threshold (e.g., 30% inhibition and other criteria defined below) were then run in singleton concentration-response format with maximum concentration of 20 uM for CYPs and 50 uM for all others. Each assay was run with positive and negative controls, and concurrent controls on every plate. The follow-up (secondary) screen tested active chemical-pairs in concentration series, as well as a few additional assays not tested in the primary screen, some selected negative inactives, and several cases re-run in the concentration series for confirmatory purposes.
# [3] = target: Serine/threonine-protein phosphatase PP1-alpha catalytic subunit (Homo sapiens) (UniProt P62136); assay: NVS_ENZ_hPPP1CA: NovaScreen (NVS) Enzymatic Assay for human Protein Phosphatase 1 Aatalytic subunit Alpha (PPP1CA) (AID 2283200)
# How it was run: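 Recombinant enzyme activity read by fluorescence with electrophoretic mobility shift separating substrate from product, 1.33 h after dosing; loss of signal vs DMSO baseline. Primary screen in duplicate at 25 uM; actives retested in concentration-response up to 50 uM.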
# [4] = target: human Phosphodiesterase 10 (PDE10), PDE10A (gene 10846) (UniProt Q9Y233); assay: NVS_ENZ_hPDE10: NovaScreen (NVS) Enzymatic Assay for human Phosphodiesterase 10 (PDE10) (AID 2283195)
# How it was run: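 Fluorescence/mobility-shift readout of PDE10A enzyme activity, taken 1 h post-dosing. Primary screen in duplicate at 25 uM; actives (e.g. ≥30% inhibition) retested as singleton concentration-response, top concentration 50 uM.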
# [5] = target: Tyrosine-protein phosphatase non-receptor type 11 (Homo sapiens) (UniProt Q06124); assay: NVS_ENZ_hPTPN11: NovaScreen (NVS) Enzymatic Assay for human Protein Tyrosine Phosphatase Non-receptor Type 11 (PTPN11) (AID 2283202)
# How it was run: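 Recombinant human PTPN11 activity on a fluorescent substrate, with substrate/product separated by electrophoretic mobility shift; read 0.5 h after dosing, loss of signal vs DMSO. Duplicate 25 uM screen, then concentration-response up to 50 uM.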
# [6] = target: human Phosphatase and Tensin Homolog (PTEN), PTEN (gene 5728) (UniProt P60484); assay: NVS_ENZ_hPTEN: NovaScreen (NVS) Enzymatic Assay for human Phosphatase and Tensin Homolog (PTEN) (AID 2283203)
# How it was run: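 Cell-free recombinant human PTEN with fluorescent substrate; product separated by electrophoretic mobility shift and read by fluorescence 1 h after dosing. Primary screen in duplicate at 25 uM, actives followed in concentration series versus DMSO.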
# [7] = target: human Phosphoinositide 3-kinase alpha (PI3Ka), PIK3CA (gene 5290) (UniProt P42336); assay: NVS_ENZ_hPI3Ka: NovaScreen (NVS) Enzymatic Assay for human Phosphoinositide 3-kinase alpha (PI3Ka) (AID 2283196)
# How it was run: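 Duplicate single-point screen (25 uM), then singleton dose-response (max 50 uM) for compounds meeting the threshold. Cell-free kinase reaction, 1 h; fluorescent mobility-shift readout.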
# [8] = target: Tyrosine-protein phosphatase non-receptor type 13 (Homo sapiens) (UniProt Q12923); assay: NVS_ENZ_hPTPN13: NovaScreen (NVS) Enzymatic Assay for human Protein Tyrosine Phosphatase Non-receptor Type 13 (PTPN13) (AID 2283205)
# How it was run: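 Cell-free assay of recombinant human PTPN13 with a fluorescent substrate, product separated by electrophoretic mobility shift and read 0.5 h after dosing. Primary screen at 25 uM in duplicate, then concentration-response up to 50 uM. Loss of signal fitted against DMSO.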
# [9] = target: PPP2CA (gene 5515) (UniProt P67775); assay: NVS_ENZ_hPPP2CA: NovaScreen (NVS) Enzymatic Assay for human Protein Phosphatase 2 Aatalytic subunit Alpha (PPP2CA) (AID 2283199)
# Method: as §1, with “NVS_ENZ_hPPP2CA” for “NVS_ENZ_hPPM1A”, “1.33 hours” for “1 hour”, “plate.NVS_ENZ_hPPP2CA” for “plate.NVS_ENZ_hPPM1A”, “NVS_ENZ_hPPP2CA,” for “NVS_ENZ_hPPM1A,”, “PPP2CA.” for “PPM1A.”, “phosphatase. […]” for “phosphatase.”
# [10] = target: Tyrosine-protein phosphatase non-receptor type 12 (Homo sapiens) (UniProt Q05209); assay: NVS_ENZ_hPTPN12: NovaScreen (NVS) Enzymatic Assay for human Protein Tyrosine Phosphatase Non-receptor Type 12 (PTPN12) (AID 2283204)
# How it was run: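 Single-concentration duplicates (25 uM) preceded singleton concentration-response up to 50 uM for chemicals passing threshold. Cell-free recombinant PTPN12 activity was read 1.33 h after dosing via fluorescence after mobility-shift separation; loss of signal versus DMSO.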
# Chain of Tyrosine-protein phosphatase non-receptor type 11 (Homo sapiens) (Q06124 whole entry, looked up): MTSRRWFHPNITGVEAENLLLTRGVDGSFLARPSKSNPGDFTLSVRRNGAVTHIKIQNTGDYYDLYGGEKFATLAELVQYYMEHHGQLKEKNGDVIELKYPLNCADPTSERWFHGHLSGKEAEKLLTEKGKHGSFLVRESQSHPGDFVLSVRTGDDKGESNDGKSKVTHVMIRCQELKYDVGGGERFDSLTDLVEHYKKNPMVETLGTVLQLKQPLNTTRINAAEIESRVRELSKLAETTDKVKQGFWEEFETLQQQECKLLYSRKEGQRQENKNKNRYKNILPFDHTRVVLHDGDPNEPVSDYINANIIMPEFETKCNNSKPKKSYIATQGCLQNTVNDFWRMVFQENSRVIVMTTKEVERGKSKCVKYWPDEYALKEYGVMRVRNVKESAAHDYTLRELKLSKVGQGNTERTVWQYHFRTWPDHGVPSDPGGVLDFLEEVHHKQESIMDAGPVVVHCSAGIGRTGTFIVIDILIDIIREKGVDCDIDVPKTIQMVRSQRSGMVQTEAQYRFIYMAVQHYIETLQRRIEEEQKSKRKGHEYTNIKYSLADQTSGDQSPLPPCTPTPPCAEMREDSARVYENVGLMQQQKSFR
# Chain of Serine/threonine-protein phosphatase PP1-alpha catalytic subunit (Homo sapiens) (P62136 whole entry, looked up): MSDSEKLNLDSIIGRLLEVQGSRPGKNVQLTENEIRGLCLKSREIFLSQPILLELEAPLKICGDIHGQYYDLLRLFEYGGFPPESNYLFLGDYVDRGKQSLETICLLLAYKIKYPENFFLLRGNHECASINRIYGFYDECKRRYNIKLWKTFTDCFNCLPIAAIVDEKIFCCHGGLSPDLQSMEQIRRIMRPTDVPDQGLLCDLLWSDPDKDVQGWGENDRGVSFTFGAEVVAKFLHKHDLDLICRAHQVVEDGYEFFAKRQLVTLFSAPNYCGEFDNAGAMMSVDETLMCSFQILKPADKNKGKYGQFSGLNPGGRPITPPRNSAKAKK
# Chain of human Protein Tyrosine Phosphatase Non-receptor Type 1 (PTPN1), PTPN1 (gene 5770) (P18031 whole entry, looked up): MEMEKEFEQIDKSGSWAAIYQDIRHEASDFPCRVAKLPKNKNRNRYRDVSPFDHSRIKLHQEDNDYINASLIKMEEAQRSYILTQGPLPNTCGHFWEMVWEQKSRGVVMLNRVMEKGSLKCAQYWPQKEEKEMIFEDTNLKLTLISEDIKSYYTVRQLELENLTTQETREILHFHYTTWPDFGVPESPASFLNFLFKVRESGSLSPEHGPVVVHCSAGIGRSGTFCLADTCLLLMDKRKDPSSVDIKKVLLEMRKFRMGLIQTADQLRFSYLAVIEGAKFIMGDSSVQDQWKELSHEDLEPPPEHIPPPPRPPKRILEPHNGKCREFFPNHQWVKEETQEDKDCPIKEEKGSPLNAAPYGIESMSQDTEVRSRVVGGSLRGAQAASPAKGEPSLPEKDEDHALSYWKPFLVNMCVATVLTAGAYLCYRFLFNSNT
# Chain of human Phosphatase and Tensin Homolog (PTEN), PTEN (gene 5728) (P60484 whole entry, looked up): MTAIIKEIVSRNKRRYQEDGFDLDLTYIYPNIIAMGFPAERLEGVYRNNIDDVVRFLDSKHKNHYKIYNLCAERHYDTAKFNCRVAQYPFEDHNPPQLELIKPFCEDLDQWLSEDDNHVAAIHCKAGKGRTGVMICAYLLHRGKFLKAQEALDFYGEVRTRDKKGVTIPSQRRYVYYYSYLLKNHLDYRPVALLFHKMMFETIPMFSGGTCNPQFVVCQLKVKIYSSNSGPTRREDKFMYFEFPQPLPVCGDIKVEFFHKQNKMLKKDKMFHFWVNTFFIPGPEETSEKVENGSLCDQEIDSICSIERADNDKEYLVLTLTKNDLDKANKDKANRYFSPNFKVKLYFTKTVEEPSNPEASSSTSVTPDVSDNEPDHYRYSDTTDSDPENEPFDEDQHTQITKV
# Chain of human Phosphodiesterase 10 (PDE10), PDE10A (gene 10846) (Q9Y233 whole entry, looked up): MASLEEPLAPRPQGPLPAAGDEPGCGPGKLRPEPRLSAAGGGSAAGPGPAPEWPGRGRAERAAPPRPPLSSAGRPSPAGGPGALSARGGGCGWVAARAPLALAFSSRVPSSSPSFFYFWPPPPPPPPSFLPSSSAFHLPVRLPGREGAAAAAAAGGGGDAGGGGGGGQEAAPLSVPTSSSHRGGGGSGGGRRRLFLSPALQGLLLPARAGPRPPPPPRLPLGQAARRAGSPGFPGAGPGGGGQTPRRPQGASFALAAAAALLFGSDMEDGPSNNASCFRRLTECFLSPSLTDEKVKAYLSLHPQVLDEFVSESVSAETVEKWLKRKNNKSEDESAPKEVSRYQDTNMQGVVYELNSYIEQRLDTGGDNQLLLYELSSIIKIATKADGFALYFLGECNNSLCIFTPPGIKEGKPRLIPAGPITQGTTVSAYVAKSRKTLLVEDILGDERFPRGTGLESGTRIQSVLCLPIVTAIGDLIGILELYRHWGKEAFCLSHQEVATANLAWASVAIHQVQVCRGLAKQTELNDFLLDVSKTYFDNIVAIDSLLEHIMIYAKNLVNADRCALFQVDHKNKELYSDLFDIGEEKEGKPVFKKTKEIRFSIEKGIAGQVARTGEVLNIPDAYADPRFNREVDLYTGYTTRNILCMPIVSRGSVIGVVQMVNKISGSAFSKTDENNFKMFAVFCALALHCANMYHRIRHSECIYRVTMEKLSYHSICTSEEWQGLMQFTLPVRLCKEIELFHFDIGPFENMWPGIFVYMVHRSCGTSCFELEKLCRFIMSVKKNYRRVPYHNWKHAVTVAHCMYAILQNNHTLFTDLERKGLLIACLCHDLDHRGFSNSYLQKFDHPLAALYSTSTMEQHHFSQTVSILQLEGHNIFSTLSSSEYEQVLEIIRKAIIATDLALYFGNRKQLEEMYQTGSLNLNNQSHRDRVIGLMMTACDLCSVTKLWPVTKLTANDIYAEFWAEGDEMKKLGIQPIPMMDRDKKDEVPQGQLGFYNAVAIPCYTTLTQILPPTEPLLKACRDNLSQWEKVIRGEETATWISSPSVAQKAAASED
# Chain of human Protein Phosphatase, Mg2+/Mn2+ Dependent 1A (PPM1A), PPM1A (gene 5494) (P35813 whole entry, looked up): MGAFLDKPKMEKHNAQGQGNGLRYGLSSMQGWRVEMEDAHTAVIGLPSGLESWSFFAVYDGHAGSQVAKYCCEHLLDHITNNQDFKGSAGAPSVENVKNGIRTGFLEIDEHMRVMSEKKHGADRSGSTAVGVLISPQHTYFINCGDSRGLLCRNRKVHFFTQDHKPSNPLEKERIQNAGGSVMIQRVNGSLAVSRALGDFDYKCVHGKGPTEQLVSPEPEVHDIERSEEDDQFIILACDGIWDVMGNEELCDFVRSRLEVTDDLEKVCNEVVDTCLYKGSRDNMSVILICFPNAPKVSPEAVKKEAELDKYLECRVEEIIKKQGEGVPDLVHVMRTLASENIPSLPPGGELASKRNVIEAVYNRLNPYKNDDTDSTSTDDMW
# Chain of human Phosphoinositide 3-kinase alpha (PI3Ka), PIK3CA (gene 5290) (P42336 whole entry, looked up): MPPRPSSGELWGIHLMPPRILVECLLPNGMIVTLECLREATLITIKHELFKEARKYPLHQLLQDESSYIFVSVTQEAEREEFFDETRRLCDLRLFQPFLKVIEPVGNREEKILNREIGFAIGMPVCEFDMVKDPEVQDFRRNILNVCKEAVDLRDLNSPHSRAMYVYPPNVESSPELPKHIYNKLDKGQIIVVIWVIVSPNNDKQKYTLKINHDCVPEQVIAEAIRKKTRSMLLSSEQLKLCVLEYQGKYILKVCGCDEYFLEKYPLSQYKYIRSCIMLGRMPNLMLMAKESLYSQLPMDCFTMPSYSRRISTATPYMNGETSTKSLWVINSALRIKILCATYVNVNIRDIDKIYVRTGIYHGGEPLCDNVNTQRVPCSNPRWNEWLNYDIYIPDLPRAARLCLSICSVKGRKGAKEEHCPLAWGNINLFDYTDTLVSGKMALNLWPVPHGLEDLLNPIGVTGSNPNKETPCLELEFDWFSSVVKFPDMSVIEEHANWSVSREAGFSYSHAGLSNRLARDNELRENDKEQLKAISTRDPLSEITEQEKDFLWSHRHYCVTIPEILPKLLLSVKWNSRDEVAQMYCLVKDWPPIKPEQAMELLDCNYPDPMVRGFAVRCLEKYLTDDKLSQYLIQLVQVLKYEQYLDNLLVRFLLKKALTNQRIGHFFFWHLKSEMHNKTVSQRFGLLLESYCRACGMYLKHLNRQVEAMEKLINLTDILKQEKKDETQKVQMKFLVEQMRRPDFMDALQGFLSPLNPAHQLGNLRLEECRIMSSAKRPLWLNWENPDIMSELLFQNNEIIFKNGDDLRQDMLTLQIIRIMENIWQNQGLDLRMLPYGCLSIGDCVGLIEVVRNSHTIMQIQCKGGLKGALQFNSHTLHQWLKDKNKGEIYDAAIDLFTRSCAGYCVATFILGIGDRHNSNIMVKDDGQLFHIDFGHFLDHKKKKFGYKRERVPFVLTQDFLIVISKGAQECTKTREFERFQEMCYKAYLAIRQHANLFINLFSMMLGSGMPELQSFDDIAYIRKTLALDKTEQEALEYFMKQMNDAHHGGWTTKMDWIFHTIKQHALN
# Chain of Tyrosine-protein phosphatase non-receptor type 12 (Homo sapiens) (Q05209 whole entry, looked up): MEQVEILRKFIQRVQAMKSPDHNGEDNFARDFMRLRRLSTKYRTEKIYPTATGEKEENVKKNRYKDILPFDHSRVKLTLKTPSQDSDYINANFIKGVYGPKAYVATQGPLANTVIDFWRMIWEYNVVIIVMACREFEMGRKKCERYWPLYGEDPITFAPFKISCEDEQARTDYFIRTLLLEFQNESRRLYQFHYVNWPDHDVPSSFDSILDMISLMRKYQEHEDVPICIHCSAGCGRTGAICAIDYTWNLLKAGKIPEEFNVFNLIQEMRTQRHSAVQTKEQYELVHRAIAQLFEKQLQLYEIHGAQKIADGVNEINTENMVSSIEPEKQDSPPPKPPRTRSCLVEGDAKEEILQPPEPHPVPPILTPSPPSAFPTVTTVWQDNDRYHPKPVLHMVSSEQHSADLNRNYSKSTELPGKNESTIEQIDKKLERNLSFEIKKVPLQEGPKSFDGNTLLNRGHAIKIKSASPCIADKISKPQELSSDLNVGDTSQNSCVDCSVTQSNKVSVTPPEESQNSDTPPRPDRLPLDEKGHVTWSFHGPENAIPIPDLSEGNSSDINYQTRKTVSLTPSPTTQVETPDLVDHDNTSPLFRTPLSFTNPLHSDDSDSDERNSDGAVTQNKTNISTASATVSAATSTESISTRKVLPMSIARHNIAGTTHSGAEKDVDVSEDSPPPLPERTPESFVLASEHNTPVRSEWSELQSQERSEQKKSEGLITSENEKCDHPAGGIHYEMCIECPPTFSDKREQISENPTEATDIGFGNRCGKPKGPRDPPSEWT
structure (smiles),measurement,setting,value
CCOCCOC(C)=O,outcome,[1],inactive
Clc1ccc(C(c2ccccc2Cl)C(Cl)(Cl)Cl)cc1 (stereo not given),outcome,[2],inactive
same,outcome,[3],inactive
O=C(O)C(F)(F)C(F)(F)C(F)(F)C(F)(F)C(F)(F)F,outcome,[4],inactive
same,outcome,[1],inactive
same,outcome,[5],inactive
same,outcome,[6],inactive
CCC(C)c1cc([N+](=O)[O-])cc([N+](=O)[O-])c1O (stereo not given),outcome,[2],inactive
NS(=O)(=O)C(F)(F)C(F)(F)C(F)(F)C(F)(F)C(F)(F)C(F)(F)C(F)(F)C(F)(F)F,outcome,[2],inactive
CC(C)C(=O)OCC(C)(C)C(OC(=O)C(C)C)C(C)C (stereo not given),outcome,[4],inactive
same,outcome,[7],inactive
same,outcome,[3],inactive
same,outcome,[8],inactive
O=S(=O)(O)C(F)(F)C(F)(F)C(F)(F)C(F)(F)C(F)(F)C(F)(F)F,outcome,[4],inactive
same,outcome,[6],inactive
Cc1cc(-c2ccc(N)c(C)c2)ccc1N,outcome,[9],inactive
same,outcome,[3],inactive
O=C(O)C(F)(F)C(F)(F)C(F)(F)C(F)(F)C(F)(F)C(F)(F)C(F)(F)C(F)(F)F,outcome,[1],inactive
same,outcome,[6],inactive
same,outcome,[10],inactive
Cc1cccc([N+](=O)[O-])c1,outcome,[3],inactive
same,outcome,[6],inactive
Oc1ccc(C(c2ccc(O)cc2)(C(F)(F)F)C(F)(F)F)cc1,outcome,[1],inactive
same,outcome,[5],inactive
ClC1=C(Cl)[C@]2(Cl)[C@@H]3[C@@H](Cl)[C@H]4O[C@H]4[C@@H]3C1(Cl)C2(Cl)Cl,outcome,[3],inactive
CC1=C2C[C@H]3[C@@H](CC=C4C[C@@H](O)CC[C@@]43C)[C@@H]2CC[C@]12O[C@@H]1C[C@H](C)CN[C@H]1[C@H]2C,outcome,[4],inactive
same,outcome,[7],inactive
same,outcome,[1],inactive
same,outcome,[5],inactive
same,outcome,[10],inactive
same,AC50,[8],6.4 µM (active)
C=CC(N)=O,outcome,[2],inactive
O=C(O)C(F)(F)C(F)(F)C(F)(F)C(F)(F)C(F)(F)C(F)(F)C(F)(F)C(F)(F)C(F)(F)F,AC50,[3],43.3 µM (active)
Cc1cc2c3c(c1)C(c1ccccc1)=N[C@@H](NC(=O)c1ccncc1)C(=O)N3CC2,AC50,[4],5.66 µM (active)
same,outcome,[2],inactive
